The panel holds about 83,000 compounds, 20% with a hit somewhere; the sample as a whole holds those more often.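 48-hour exposure, single concentration, 96-well plates; percent growth endpoint where 0 means no net growth. Active: below 10.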 Values without a mark were called inactive. Calls of active or inactive are those of the source.

Some test systems named below: DU-145 prostate; K-562 leukemia; MALME-3M melanoma; MDA-MB-231 breast; RXF 393 renal; SF-268 CNS; SF-295 CNS; SF-539 CNS; UACC-257 melanoma; M14 melanoma.
Common to all, as to test: NCI-60 one-dose screen, 48 h (100 = growth as untreated, 0 = no growth, -100 = all killed)
Holding throughout (details): 10 µM unless noted

Take `O=C(/C=C(/C=C/c1csc2ccccc12)OB(F)F)/C=C/c1csc2ccccc12`: the growth with DU-145 prostate is 28.5%; with K-562 leukemia, 23.2%; in the assay on MALME-3M melanoma it was 9.2% (active); with MDA-MB-231 breast it was 2.45% (active); with RXF 393 renal it was -28.4% (active); in the assay on SF-268 CNS, 5.79% (active). Besides, the growth in the assay with SF-295 CNS is 87%; in the assay on SF-539 CNS, 40.8%; in the assay on UACC-257 melanoma, 57.7%; in the assay with M14 melanoma, 8.88% (active).

Consider `COc1ccc(C(=O)c2cc(C)c(OC)c(C)c2)c(OC)c1N(C(=O)CCl)C(=O)CCl`, for which the growth with DU-145 prostate was 0.0631% (active); in the assay on K-562 leukemia, 9.77% (active); in the assay with MALME-3M melanoma, 49.8%; in the assay with MDA-MB-231 breast, -1.61% (active); in the assay on RXF 393 renal, 23.7%; in the assay on SF-268 CNS, 24.6%. In addition, the growth was 5.4% (active) in the assay with SF-295 CNS, -21.1% (active) in the assay on SF-539 CNS, 46.2% in the assay with UACC-257 melanoma and -20.7% (active) with M14 melanoma.

Take `NC(=NCc1ccccc1)C(N=Nc1ccccc1)C(=O)NCc1ccccc1` (stereo not given): the growth with DU-145 prostate is 94.4%; with K-562 leukemia it was 25.2%; in the assay with MALME-3M melanoma, 133%; with MDA-MB-231 breast it was 68.3%; in the assay with RXF 393 renal, 72.6%; in the assay with SF-268 CNS it was 53.5%. Besides, the growth in the assay on SF-295 CNS was 53.9%; in the assay with SF-539 CNS, 50.3%; in the assay with UACC-257 melanoma it was 95.4%; in the assay with M14 melanoma, 82.9%.

`CN1CCN(C(=O)[C@]23CCC(C)(C)C[C@H]2C2=CC[C@@H]4[C@@]5(C)C/C(=C/c6cccnc6)C(=O)C(C)(C)[C@@H]5CC[C@@]4(C)[C@]2(C)CC3)CC1`: the growth in the assay on DU-145 prostate was 71.6%; in the assay on K-562 leukemia, 10.9%; in the assay on MALME-3M melanoma it was 63.4%; in the assay on MDA-MB-231 breast it was 59.8%; in the assay on RXF 393 renal, 64.9%; in the assay with SF-268 CNS, 68.3%. The growth is 74% with SF-295 CNS, 80% with SF-539 CNS, 43.7% in the assay with UACC-257 melanoma and 57.5% in the assay on M14 melanoma.

Regarding `Cc1ccccc1NS(=O)(=O)c1cccc(C(=O)Nc2ccc(Br)cc2)c1`, the growth in the assay on DU-145 prostate is 57.8% [25 µM]; in the assay with K-562 leukemia it was 23.1% [25 µM]; with MALME-3M melanoma, 18% [25 µM]; in the assay with MDA-MB-231 breast, 56% [25 µM]; in the assay on RXF 393 renal, 60.7% [25 µM]; in the assay on SF-268 CNS, 36.5% [25 µM]. Besides, the growth in the assay with SF-295 CNS was 19.7% [25 µM]; in the assay on SF-539 CNS, 57.3% [25 µM]; in the assay with UACC-257 melanoma, 27.4% [25 µM]; in the assay on M14 melanoma, 35.5% [25 µM].

With `N#Cc1c(NC(=O)NCc2ccccc2)sc2c1CCCCC2`, the growth in the assay on DU-145 prostate was 3.54% (active); with K-562 leukemia, 12.7%; with MALME-3M melanoma it was 44.7%; in the assay on MDA-MB-231 breast, 10.7%; in the assay with RXF 393 renal it was -3.29% (active); in the assay with SF-268 CNS, 41%. Further, the growth was 19.9% in the assay on SF-295 CNS, -5.27% (active) with SF-539 CNS, 61.6% with UACC-257 melanoma and 10.9% in the assay on M14 melanoma.

Consider `C=C1C(=O)O[C@H]2[C@H]1CC/C(COC(=O)NCc1c[nH]c3ccc(Br)cc13)=C\CC[C@@]1(C)O[C@@H]21`, for which the growth with DU-145 prostate is -88.6% (active); in the assay with K-562 leukemia, 0.98% (active); in the assay on MALME-3M melanoma it was -45.4% (active); in the assay on MDA-MB-231 breast, -52.7% (active); with RXF 393 renal, -87.7% (active); in the assay with SF-268 CNS it was 3.85% (active). Besides, the growth with SF-295 CNS was 60.9%; in the assay on SF-539 CNS, -36.9% (active); with UACC-257 melanoma it was -39.6% (active); with M14 melanoma, -40.8% (active).

Consider `COc1cccc(C(=O)NNc2nc(Cl)nc(N3CCN(C(c4ccccc4)c4ccccc4)CC3)n2)c1`, for which the growth in the assay on DU-145 prostate was 101%; in the assay with K-562 leukemia, -34.7% (active); in the assay with MALME-3M melanoma it was 84.1%; with MDA-MB-231 breast, 59%; in the assay with RXF 393 renal, 78.4%; in the assay with SF-268 CNS, 99.3%. Besides, the growth was 96.3% in the assay on SF-295 CNS, 90.8% in the assay on SF-539 CNS, 88.4% in the assay with UACC-257 melanoma and 45.4% in the assay on M14 melanoma.

For `Cc1ccc(S(=O)(=O)NNC(=O)/C(=C\c2ccc(Cl)cc2)c2nc3ccccc3s2)cc1`, the growth with DU-145 prostate is 101%; with K-562 leukemia it was 84%; in the assay on MALME-3M melanoma, 98.6%; in the assay on MDA-MB-231 breast, 95.6%; with RXF 393 renal, 101%; with SF-268 CNS, 91.9%. Moreover, the growth in the assay with SF-295 CNS is 103%; with SF-539 CNS, 104%; in the assay with UACC-257 melanoma it was 98%; in the assay on M14 melanoma it was 86%.

As for `O=C(/C=C(O)/C=C/c1ccc(SC(F)(F)F)cc1)/C=C/c1ccc(SC(F)(F)F)cc1`, the growth is 97.2% with DU-145 prostate; 77.6% in the assay on K-562 leukemia; 98.6% with MALME-3M melanoma; 99.8% with MDA-MB-231 breast; 104% in the assay with RXF 393 renal; 86.3% in the assay on SF-268 CNS. Further, the growth was 97.5% with SF-295 CNS, 106% with SF-539 CNS, 104% in the assay on UACC-257 melanoma and 79.9% in the assay on M14 melanoma.

As to `CCN(CC)CC[n+]1cc2cc(OC)c(OC)cc2c2ccc3cc4c(cc3c21)OCO4`, the growth in the assay with DU-145 prostate is 1.33% (active); in the assay on K-562 leukemia, 2.65% (active); with MALME-3M melanoma it was -2.49% (active); with MDA-MB-231 breast, -19.5% (active); with RXF 393 renal, -39.1% (active); in the assay on SF-268 CNS, -16% (active). The growth is -2.66% (active) in the assay on SF-295 CNS, -14.7% (active) with SF-539 CNS, 18% in the assay on UACC-257 melanoma and -54.2% (active) with M14 melanoma.

In the case of `O=[N+]([O-])c1cc(Br)c2cccc3c2c1CC3`, the growth is 112% in the assay on DU-145 prostate; 100% in the assay on K-562 leukemia; 120% in the assay with MALME-3M melanoma; 87.1% in the assay with MDA-MB-231 breast; 110% in the assay on RXF 393 renal; 109% in the assay on SF-268 CNS. Besides, the growth with SF-295 CNS is 116%; with SF-539 CNS, 103%; with UACC-257 melanoma, 106%; with M14 melanoma, 104%.

As to `CCCCCN1C=C/C(=C\C(=O)N(C)c2ccc(OC(F)(F)F)cc2)c2ccccc21`, the growth was 110% with DU-145 prostate; 90.3% with K-562 leukemia; 95.3% in the assay on MALME-3M melanoma; 97.7% in the assay with MDA-MB-231 breast; 107% in the assay on RXF 393 renal; 100% in the assay on SF-268 CNS. Further, the growth was 93% in the assay with SF-295 CNS, 103% with SF-539 CNS, 93.8% with UACC-257 melanoma and 102% in the assay with M14 melanoma.
